# Source: PubChem BioAssay (National Center for Advancing Translational Sciences (NCATS))
# Rows were chosen to be rich in hits. Some 2.5% of all compounds tested hit in one or more screens of this group.
# Lassa entry inh: Lassa virus entry inhibition; Lassa virus pseudotype entry inhibition, cell reporter; Potency, µM (doses to about 37.9 µM), inactives show at the top dose activity change, negative = inhibition, usual class: inhibitors; hit rate 1.2% among 300,000; calls by dose curve; tested in HEK293 cells; also: nearly all actives have a fitted effect of over 50% in size
# Marburg entry inh: inhibitors of Marburg virus binding or cell entry. AID 540276. Potency, µM (highest dose often 37.8 µM), without a hit: at the highest dose activity change, negative = inhibition, most hits filed as inhibitors. hit rate 1.8% among 300,000. Marburg virus pseudotyped entry inhibition, cell reporter; calls by dose curve; tested in HEK293 cells
# Vaccinia Venus: vaccinia inhibition (Venus reporter); Vaccinia virus Venus reporter expression, fluorescence; Potency, µM (highest dose often 36.5 µM), inactives show at the highest dose activity change, negative = inhibition, actives largely listed as inhibitors; hit rate 0.46% among 330,000; AID 720580; calls by dose curve; tested in A549 cells; also: nearly all actives have a fitted effect of over 30% in size
# VACV mCherry inh: vaccinia inhibition (mCherry reporter). Vaccinia virus mCherry reporter infection, fluorescence. Potency, µM (highest dose often 36.5 µM), without a hit: at the highest dose activity change, negative = inhibition, usual class: inhibitors. hit rate 0.63% among 310,000; calls by dose curve; tested in A549 cells; also: nearly all actives have a fitted effect of over 35% in size
# * = called active by the depositor; i = inactive; ? = inconclusive; · = not tested or not shown; [ ] = remark or other dose. % is scaled to controls: 0 for no effect and ±100 for the full control effect; potency is read from the fitted curve at half-maximal effect.
SMILES,Lassa entry inh,Marburg entry inh,Vaccinia Venus,VACV mCherry inh
CCOC(=O)C1CCCN(C(=O)c2cnn(-c3ncc4c(n3)-c3ccccc3CC4)c2C)C1 (stereo not drawn),·,·,5%,-12%
CCN(CC)CCCn1c(C)cc2c(c1=O)C(c1cc(OC)c(OC)cc1OC)C(C#N)=C(N)O2 (stereo not drawn),3%,14%,5%,·
CC(=O)N(C)c1ccc(OCC(O)Cn2c(C)nc3ccccc32)cc1 (stereo not drawn),?,?,-5%,-12%
Cc1ccc(Nc2nc3nonc3nc2Nc2cccc(C(F)(F)F)c2)cc1Cl,?,?,3.5µM*,3.5µM*
COc1ccc(-c2cc(C(=O)N3CCc4c(cnc(C)c4CNC(=O)c4ccsc4)C3)[nH]n2)cc1,·,·,12%,-5%
COC(=O)C1=C(C)NC(=O)/C1=C\c1cc(C)n(-c2c(C)cccc2C)c1C,?,12µM*,-5%,-6%
CC(C)CO/N=C1\C[C@@H](O)[C@@H](O)[C@@H]2[C@@H]3C(=O)N(Cc4ccccc4)C(=O)[C@@H]3CC[C@H]12,·,1%[14.2 µM],·,·
Nc1ncnc2c1ccn2[C@@H]1O[C@H](CO)[C@@H](O)[C@H]1O,·,·,1.8µM*,1.4µM*
O=C(NNC1=NS(=O)(=O)c2ccccc21)c1ccc([N+](=O)[O-])cc1,7.9µM*,?,-3%,-3%
COCCN1CCN(C(=O)c2cnn(-c3nccc(-c4ccccc4F)n3)c2-c2ccco2)CC1,·,·,7%,-2%
CCOC(=O)C1CCN(CC(=O)Nc2c(C(=O)OC)[nH]c3ccc(Cl)cc23)CC1,?,10µM*,-5%,-1%
CCOc1ccc(CC2c3cc(OCC)c(OCC)cc3CCN2C(=O)c2cc(OC)c(OC)c(OC)c2)cc1OCC (stereo not drawn),2.1µM*,?,·,·
O=C(c1cccnc1)C1CCCN(Cc2ccc3c(c2)CN(C(=O)c2cccs2)CCO3)C1 (stereo not drawn),·,·,-17%,-11%
C=CCNC(=O)/C(C#N)=C/c1c(C)nn(-c2ccccc2)c1Cl,14%,7.9µM*,-15%,i
Cc1cc2nc(-c3ccc(SCC(=O)Nc4ccc(S(=O)(=O)N5CCCC5)cc4)nc3)[nH]c2cc1C,?,12µM*,-4%,-17%
Cc1cccc(/C=N/NC(=O)c2c(-c3ccccc3)noc2C)c1O,-22%[46.1 µM],?,-28%,0.56µM*
O=C(NCCc1ccccc1)C(=O)NCC(c1cccnc1)N1CCN(c2ccc(F)cc2)CC1 (stereo not drawn),?,·,?,-29%
Cc1noc(C)c1CSCC(=O)Nc1nc(-c2ccc(F)c(F)c2)cs1,?,?,-12%,i
COc1ccc(CN2CCOc3ccc(C(O)c4cccnc4)cc3C2)cc1O (stereo not drawn),·,·,-7%,-13%
CS(=O)(=O)CCNCc1ccc(-c2ccc3ncnc(Nc4ccc(OCc5ccccc5)cc4)c3c2)o1,16µM*,·,·,·
COc1ccc(-c2noc(CSc3nnc(Cc4ccccc4)n3-c3ccc(Cl)cc3)n2)cc1,4.1µM*,?,·,·
O=c1c2ccccc2sc2c(CO)ccc(NCCN3CCCCC3)c12,?,?,10µM*,?
CCOC(=O)c1ccc2c(c1)nc(COc1ccc3ccccc3c1)n2CC,?,4.6µM*,-15%,-29%
COc1cc(Br)cc(/C=N/N(CCO)C2=NS(=O)(=O)c3ccccc32)c1OC,-28%[46.1 µM],4µM*,-29%,-7%
C=CCSc1nnc(C2CCCN(Cc3ccccc3O)C2)n1C (stereo not drawn),·,·,-18%,i
SMILES,Lassa entry inh,Marburg entry inh,Vaccinia Venus,VACV mCherry inh
Cc1cc2nccc(C)c2cc1C,·,·,-14%,-7%
CCN(CC)CCC[C@H](C)N=C(c1ccccc1)c1c(O)n(C)c(=O)n(C)c1=O,·,-2%,·,·
N=c1c2c(-c3ccccc3)c(-c3ccccc3)n(Cc3ccco3)c2ncn1CCCN1CCOCC1,-8%,7.1µM*,?,-24%
COc1ccc2[nH]c(=O)c(C(c3nnnn3C3CCCC3)N(C)C3CCCCC3)cc2c1 (stereo not drawn),2%,5.2µM*,·,·
CC(=O)c1ccc(F)c(-c2cc(C)cc3c2OC(CNC(=O)C[C@@H]2C[C@@H](C)NC(=S)N2)C3)c1 (stereo partly drawn),·,·,-6%,-19%
Nc1cccc(Nc2nc(OC(C(F)(F)F)C(F)(F)F)nc(OC(C(F)(F)F)C(F)(F)F)n2)c1,?,?,28µM*,-33%[1.46 µM]
CC(=O)c1ccc(NC(=O)COC(=O)c2c3c(nc4ccccc24)/C(=C\c2cccs2)CCC3)cc1,?,8.9µM*,?,-11%
O=c1cc(/C=C/c2ccc([N+](=O)[O-])cc2)c2ccccc2[nH]1,·,·,-13%,i
OC1(c2cccnc2)CCN(Cc2ccc3c(c2)CN(Cc2ccsc2)CCO3)CC1,·,·,-16%,-13%
COC1(C#C[C@@H]2C=C[C@H](OC(C)=O)[C@@H](COC(C)=O)O2)CCCCC1,?,-18%[14.2 µM],·,·
COC(=O)[C@H](C)Sc1nc2c(c(=O)n(C)c(=O)n2C)n1CCC(C)C,·,-14%,·,·
Cc1ccccc1C1(CC(=O)N2CCCCC2c2cccnc2)CC(=O)N(C2CCCC2)C1=O (stereo not drawn),·,·,-21%,-18%
CNCCC=C1c2ccccc2CCc2ccccc21,21µM*,7.1µM*,?,-6%
CCN(CC)CCN(C(=O)c1cc2c(ccc3ccccc32)oc1=O)c1nc2cc3c(cc2s1)OCCO3,11%[46.1 µM],?,?,10µM*
CN(C)c1ccc(/C=C/c2ccnc3c(Cl)cccc23)cc1,·,·,27%,-5%
CCc1ccc(OCCNC(=O)c2ccccc2SCc2ccc(F)cc2)cc1,?,?,-25%,?
CCOC(=O)c1c(-c2cccc3ccccc23)csc1NC(=O)C1C2CCC(O2)C1C(=O)O (stereo not drawn),1%,?,2%,-21%
CN(C)Cc1ccccc1Sc1cccc2ccccc12,15µM*,21µM*,-26%,?
O=C(Cn1cncn1)N1CCOc2ccc(CN3CCN(c4ccccc4)CC3)cc2C1,·,·,-8%,-9%
CCOC(=O)C1=CN(CCC=C(C)C)C(=O)N(C(C)=O)C1c1ccccc1 (stereo not drawn),·,57%[14.2 µM],·,·
CN(C)S(=O)(=O)c1cc(NC(=O)COC(=O)Cc2cccc3ccccc23)ccc1Cl,?,-5%,-18%,-5%
CCN(CC)C(=O)[C@H]1C[C@H](CC(=O)NCC23CC4CC(CC(C4)C2)C3)C(=O)N2CCc3c([nH]c4cc(-c5ccco5)ccc34)[C@]12C,·,·,11µM*,?
Cc1ccc(C(C)C)c(OCCCN(C)Cc2ccccc2)c1,?,8.2µM*,-13%,-21%
O=C(Nc1ccc(NC(=O)c2ccccc2F)cn1)c1ccco1,?,4µM*,-12%,-13%
CCCNC(=O)/C=C/c1ccc(C(C)C)cc1,18µM*,?,-17%,-12%
